These results are taken from ChEMBL document CHEMBL3988442, “University of Dundee, Small-Polar-MMV Screening Library” (2021).

For part of these data: Measured potencies and affinities stand elsewhere.

Common to all, as to design: scale not given: direction of the effect not stated beside the values
Assay [1] concerns the target Protein translocase subunit SecA (Escherichia coli (strain K12)) (UniProt P10408). Nature of the assay: Assay to Identify E. coli SecA ATPase Inhibitors. In kind it is functional. The settings on record: 30 µM.
Assay [2] concerns the target T1, Ubiquitin-activating enzyme e1, putative (Leishmania donovani (strain BPK282A1)) (UniProt E9BSI1).
T1 sequence (whole entry): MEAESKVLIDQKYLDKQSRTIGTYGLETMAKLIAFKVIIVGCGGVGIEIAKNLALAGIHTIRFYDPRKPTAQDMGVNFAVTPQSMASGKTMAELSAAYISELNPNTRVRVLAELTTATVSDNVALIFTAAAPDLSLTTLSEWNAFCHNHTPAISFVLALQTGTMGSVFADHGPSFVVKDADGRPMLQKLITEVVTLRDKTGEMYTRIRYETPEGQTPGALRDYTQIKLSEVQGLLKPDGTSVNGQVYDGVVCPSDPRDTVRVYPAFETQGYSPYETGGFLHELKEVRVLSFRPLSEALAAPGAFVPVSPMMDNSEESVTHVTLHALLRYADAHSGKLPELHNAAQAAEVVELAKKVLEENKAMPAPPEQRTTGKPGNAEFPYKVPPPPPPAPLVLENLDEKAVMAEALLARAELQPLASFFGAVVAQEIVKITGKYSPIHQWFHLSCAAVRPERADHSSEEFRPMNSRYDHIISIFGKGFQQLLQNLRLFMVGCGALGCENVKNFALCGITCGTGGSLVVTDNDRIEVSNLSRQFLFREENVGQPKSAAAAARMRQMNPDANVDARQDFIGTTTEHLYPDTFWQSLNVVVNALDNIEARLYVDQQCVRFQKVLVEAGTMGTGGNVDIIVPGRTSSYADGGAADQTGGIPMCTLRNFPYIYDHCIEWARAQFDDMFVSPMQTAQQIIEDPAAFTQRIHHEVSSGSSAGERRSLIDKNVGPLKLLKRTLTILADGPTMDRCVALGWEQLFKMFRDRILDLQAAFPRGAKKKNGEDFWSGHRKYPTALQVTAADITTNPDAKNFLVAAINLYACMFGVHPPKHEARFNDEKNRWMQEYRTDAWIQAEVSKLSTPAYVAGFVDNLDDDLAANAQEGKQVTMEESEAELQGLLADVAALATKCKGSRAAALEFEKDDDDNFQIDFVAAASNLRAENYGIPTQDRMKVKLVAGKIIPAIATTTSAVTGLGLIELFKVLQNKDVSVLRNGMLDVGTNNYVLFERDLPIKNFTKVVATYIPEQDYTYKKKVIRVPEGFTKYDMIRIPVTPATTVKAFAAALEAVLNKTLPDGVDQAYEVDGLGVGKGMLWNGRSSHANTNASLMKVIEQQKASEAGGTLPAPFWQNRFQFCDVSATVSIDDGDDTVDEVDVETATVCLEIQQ
Nature of the assay: Leishmania donovani Ubiquitin Activating Enzyme (LdE1). In kind it is functional. The settings on record: 30 µM.

For assay [3], the target named is T2, Aspartate--tRNA(Asp/Asn) ligase (Mycobacterium tuberculosis (strain ATCC 25618 / H37Rv)) (UniProt P9WFW3). Note: in the data most compounds retested in dose-response had high values.
T2 sequence (whole entry): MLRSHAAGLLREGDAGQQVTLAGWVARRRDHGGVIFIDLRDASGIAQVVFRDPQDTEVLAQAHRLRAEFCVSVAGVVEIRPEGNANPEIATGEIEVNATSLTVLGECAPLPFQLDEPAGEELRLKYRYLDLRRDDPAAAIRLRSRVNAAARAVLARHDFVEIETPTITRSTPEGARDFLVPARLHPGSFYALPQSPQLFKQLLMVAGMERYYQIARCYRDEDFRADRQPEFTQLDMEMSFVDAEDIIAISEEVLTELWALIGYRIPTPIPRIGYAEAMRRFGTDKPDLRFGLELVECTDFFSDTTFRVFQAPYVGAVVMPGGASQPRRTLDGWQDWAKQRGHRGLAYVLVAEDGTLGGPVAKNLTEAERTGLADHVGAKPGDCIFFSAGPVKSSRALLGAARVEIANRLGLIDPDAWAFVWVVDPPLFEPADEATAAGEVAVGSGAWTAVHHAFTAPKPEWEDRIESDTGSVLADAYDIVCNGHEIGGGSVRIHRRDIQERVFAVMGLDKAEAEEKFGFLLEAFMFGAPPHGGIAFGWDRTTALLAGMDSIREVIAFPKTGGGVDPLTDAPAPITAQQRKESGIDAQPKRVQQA
In words: Assay for Asp RNA synthetase-1 from Mycobacterium tuberculosis. In kind it is functional. The settings on record: 30 µM.

The target in assay [4] is Sialic acid-binding Ig-like lectin 9 (Homo sapiens) (UniProt Q9Y336). In words: Hs-Siglec9 ALPHAscreen SOP 20170721. Conditions: 10 µM. For orientation: Bead proximity is the source of the signal in Alpha formats.
Sequence of Sialic acid-binding Ig-like lectin 9 (Homo sapiens) (Q9Y336 whole entry): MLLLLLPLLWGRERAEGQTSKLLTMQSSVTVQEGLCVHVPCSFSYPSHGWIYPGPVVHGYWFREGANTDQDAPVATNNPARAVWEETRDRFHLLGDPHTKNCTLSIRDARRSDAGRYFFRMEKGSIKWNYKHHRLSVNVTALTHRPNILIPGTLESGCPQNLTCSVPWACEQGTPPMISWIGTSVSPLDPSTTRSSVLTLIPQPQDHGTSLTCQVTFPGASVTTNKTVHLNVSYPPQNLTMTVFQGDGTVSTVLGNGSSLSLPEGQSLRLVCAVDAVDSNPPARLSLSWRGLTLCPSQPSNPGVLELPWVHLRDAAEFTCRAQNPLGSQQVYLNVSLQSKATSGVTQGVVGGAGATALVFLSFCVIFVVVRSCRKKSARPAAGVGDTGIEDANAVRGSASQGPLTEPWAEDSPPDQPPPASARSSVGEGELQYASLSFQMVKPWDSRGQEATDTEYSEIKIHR
Another assay has as its system Trypanosoma cruzi. In words: Trypanosoma cruzi phosphomannomutase and mannose-1-phosphate guanylyltransferase assay. The settings on record: 10 µM. In kind it is functional.
Assay [5] addresses T3, Arginase-2, mitochondrial (Homo sapiens) (UniProt P78540).
T3 sequence (whole entry): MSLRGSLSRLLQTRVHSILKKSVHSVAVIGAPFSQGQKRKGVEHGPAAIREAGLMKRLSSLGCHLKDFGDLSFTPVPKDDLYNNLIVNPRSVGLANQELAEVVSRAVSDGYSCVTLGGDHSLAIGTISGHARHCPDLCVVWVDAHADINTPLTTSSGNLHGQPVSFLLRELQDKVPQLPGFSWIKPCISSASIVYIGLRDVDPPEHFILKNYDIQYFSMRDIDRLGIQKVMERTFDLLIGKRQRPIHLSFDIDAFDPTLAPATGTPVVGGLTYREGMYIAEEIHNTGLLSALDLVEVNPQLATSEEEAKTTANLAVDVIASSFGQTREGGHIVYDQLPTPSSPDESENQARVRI
Nature of the assay: in vitro enzyme assay to detect the production of urea directly proportional to the activity of Arginase II. Note: in the data most compounds retested in dose-response had high values. In kind it is functional. Conditions: 33.3 µM.

Assay [6] deals with T4, Proteasome subunit beta (Trypanosoma cruzi) (UniProt O96673).
T4 sequence (whole entry): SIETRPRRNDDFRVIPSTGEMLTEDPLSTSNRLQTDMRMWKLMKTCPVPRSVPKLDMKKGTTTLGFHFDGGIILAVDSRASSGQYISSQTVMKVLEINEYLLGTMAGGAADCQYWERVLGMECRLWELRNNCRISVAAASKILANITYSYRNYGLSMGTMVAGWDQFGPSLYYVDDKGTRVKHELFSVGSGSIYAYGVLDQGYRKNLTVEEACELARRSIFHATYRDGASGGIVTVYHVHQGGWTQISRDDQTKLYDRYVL
Nature of the assay: Trypanosoma cruzi proteasome chymotrypsin-like activity (TcProtChymo) assay. Note: in the data most compounds retested in dose-response had high values. In kind it is functional. The settings on record: 9.37 µM.

The species entered for a further assay is Homo sapiens. In words: To identify inhibition of the IFN signalling (Jak-Stat) pathway via expression of an eGFP reporter gene under the control of an IFN-stimulated response element (ISRE) containing MxA promoter. In kind it is functional. The settings on record: 30 µM. (In general: A reporter such as luciferase makes a cellular process visible.)
Assay [7] deals with Shiga toxin 2 (Escherichia coli O157:H7) (UniProt P09385+P09386). Nature of the assay: E. coli 0.157:H7 Shiga Toxin SOP - stx2 screening assay. The settings on record: 30 µM. In kind it is functional.
Assay [8] addresses T5, Tyrosyl-tRNA synthetase, putative (Trypanosoma cruzi (strain CL Brener)) (UniProt Q4DSP6).
T5 sequence (whole entry): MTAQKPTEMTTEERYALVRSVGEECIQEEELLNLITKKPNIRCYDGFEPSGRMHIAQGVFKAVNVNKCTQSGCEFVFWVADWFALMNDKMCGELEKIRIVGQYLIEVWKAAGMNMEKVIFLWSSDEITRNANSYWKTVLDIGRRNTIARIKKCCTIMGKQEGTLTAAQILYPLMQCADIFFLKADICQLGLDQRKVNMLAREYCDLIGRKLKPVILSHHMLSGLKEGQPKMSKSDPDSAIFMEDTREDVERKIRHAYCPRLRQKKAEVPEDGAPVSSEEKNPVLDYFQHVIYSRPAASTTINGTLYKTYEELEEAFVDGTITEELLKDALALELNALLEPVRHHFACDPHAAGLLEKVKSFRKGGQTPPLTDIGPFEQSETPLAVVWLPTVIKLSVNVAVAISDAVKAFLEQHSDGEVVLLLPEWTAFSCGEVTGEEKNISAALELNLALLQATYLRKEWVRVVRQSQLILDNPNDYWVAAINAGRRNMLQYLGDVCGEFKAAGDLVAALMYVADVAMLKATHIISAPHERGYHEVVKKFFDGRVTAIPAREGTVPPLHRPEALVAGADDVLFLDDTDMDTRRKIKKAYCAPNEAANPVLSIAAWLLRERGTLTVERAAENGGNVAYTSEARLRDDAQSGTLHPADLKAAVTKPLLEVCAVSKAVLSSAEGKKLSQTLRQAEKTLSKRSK
Nature of the assay: Trypanosoma cruzi tyrosyl tRNA synthetase (TcYRS) _High Tyrosine SOP. Note: in the data most compounds retested in dose-response had high values. In kind it is functional. Conditions: 30 µM.

Assay [9] deals with T5, Tyrosyl-tRNA synthetase, putative (Trypanosoma cruzi (strain CL Brener)). In words: Trypanosoma cruzi tyrosyl tRNA synthetase (TcYRS) SOP. Conditions: 30 µM. In kind it is functional.
Assay [10] has as its target Chromo domain-containing protein 1 (Saccharomyces cerevisiae (strain ATCC 204508 / S288c) (Baker's yeast)) (UniProt P32657). Nature of the assay: ScCHD-1 Enzyme Inhibition Assay. Note: in the data most compounds retested in dose-response had high values. In kind it is functional. The settings on record: 30 µM.

Sequence of Protein translocase subunit SecA (Escherichia coli (strain K12)) (P10408 whole entry): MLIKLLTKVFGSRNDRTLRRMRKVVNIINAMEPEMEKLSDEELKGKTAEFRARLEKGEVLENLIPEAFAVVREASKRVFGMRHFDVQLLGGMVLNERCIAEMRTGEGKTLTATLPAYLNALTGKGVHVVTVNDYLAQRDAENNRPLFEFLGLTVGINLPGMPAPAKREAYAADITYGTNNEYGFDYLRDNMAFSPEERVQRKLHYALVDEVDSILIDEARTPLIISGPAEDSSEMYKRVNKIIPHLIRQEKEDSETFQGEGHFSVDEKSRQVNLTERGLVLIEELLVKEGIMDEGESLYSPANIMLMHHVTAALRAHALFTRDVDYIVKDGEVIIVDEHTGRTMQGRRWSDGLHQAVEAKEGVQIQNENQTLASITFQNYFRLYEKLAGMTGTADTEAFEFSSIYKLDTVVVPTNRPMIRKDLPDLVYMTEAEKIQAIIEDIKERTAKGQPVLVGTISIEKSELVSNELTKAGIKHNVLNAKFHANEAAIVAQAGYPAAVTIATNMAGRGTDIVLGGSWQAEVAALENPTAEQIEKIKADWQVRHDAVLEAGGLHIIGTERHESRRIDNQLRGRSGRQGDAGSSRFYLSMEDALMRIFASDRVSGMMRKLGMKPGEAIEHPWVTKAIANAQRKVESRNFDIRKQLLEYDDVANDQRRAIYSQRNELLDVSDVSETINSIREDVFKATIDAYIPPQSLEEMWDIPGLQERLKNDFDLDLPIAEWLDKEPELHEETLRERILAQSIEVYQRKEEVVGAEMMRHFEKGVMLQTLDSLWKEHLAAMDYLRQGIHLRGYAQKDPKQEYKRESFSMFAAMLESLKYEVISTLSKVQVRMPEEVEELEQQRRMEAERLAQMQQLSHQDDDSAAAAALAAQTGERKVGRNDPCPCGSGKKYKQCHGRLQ
Sequence of Chromo domain-containing protein 1 (Saccharomyces cerevisiae (strain ATCC 204508 / S288c) (Baker's yeast)) (P32657 whole entry, the tested form may be a part): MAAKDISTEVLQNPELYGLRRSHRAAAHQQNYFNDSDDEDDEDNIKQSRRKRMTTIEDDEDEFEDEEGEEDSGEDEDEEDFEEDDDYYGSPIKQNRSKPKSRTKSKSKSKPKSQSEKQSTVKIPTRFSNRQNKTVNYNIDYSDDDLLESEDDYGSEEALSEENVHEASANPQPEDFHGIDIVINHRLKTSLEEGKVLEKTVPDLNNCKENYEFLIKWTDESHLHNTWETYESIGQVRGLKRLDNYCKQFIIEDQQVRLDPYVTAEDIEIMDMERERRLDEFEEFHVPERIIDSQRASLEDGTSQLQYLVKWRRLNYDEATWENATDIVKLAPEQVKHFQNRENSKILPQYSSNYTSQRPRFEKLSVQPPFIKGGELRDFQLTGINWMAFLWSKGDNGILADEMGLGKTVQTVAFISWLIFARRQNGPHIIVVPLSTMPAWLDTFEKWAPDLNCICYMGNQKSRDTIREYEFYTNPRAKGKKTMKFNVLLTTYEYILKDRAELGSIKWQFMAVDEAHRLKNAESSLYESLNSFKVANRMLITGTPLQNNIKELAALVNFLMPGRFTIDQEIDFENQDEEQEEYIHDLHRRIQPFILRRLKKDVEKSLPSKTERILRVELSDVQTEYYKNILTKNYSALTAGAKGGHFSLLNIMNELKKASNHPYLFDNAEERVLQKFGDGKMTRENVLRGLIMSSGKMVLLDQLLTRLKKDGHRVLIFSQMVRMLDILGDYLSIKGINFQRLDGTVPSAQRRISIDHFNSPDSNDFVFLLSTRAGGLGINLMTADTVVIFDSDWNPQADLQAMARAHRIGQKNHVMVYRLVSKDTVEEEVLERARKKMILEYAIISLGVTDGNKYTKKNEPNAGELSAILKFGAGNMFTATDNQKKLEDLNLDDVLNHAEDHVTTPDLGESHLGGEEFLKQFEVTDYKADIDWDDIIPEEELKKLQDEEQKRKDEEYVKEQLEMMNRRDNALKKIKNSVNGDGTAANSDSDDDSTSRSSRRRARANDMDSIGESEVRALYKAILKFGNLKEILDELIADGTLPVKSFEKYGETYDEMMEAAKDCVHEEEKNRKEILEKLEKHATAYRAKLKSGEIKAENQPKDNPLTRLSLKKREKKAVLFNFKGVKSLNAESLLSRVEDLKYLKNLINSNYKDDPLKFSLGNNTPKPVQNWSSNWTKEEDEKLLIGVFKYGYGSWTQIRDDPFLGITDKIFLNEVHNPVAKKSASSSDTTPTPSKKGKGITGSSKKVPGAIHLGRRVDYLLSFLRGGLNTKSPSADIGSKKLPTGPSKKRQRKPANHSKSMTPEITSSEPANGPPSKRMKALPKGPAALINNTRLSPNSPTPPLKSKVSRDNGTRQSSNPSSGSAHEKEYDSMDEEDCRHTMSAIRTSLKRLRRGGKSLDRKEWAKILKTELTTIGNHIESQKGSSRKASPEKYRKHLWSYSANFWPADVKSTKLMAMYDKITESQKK

Turning to `CCCN1C(=O)CC2(CCCNC2)C1=O` (configuration not stated), the Percent Effect was -4.19% in assay [1]; 11.7% in assay [2]; 3.28% in assay [3]; -2.44% in assay [4]; -1.13% in the assay with Trypanosoma cruzi; -0.913% in assay [5]. The Percent Effect in assay [6] was 3.86%; in the assay filed under Homo sapiens it was -15.1%; in assay [7], 2.28%; in assay [8] it was 1.93%; in assay [9], 7.5%; in [10], -2.73%.
As to `CN1CCN(Cc2ccoc2)Cc2cccnc21`, the Percent Effect in [1] is -4.57%; in assay [2] it was -14.3%; in assay [3], 3.07%; in assay [4], -3.94%; in the assay on Trypanosoma cruzi, -5.16%; in [5], 4.45%. Further, the Percent Effect in [6] was -0.265%; in the assay filed under Homo sapiens it was 0.714%; in assay [7], -8.68%; in [8], 5.79%; in assay [9] it was -15.4%; in [10] it was 3.94%.
Take `COCCN1C[C@H]2[C@@H](C1)N(C(=O)COc1ccccc1)CC[C@H]2OC`: the Percent Effect in assay [1] was -3.67%; in [2], 3.9%; in assay [3] it was -1.3%; in assay [4], 0.149%; with Trypanosoma cruzi, 5.36%; in assay [5], -4.45%. The Percent Effect is 19.7% in assay [6]; -1.44% in the assay filed under Homo sapiens; -14.5% in assay [7]; 5.79% in assay [8]; 15.4% in assay [9]; 36.6% in assay [10].
For the compound `CCc1nc(CC(=O)N2CCCC2CN2CCCC2)cs1` (configuration not stated), the Percent Effect is -0.0825% in assay [1]; 0% in assay [2]; -3.69% in assay [3]; 1.63% in assay [4]; -2.01% with Trypanosoma cruzi; 5.32% in [5]. Further, the Percent Effect in assay [6] is 11.1%; in the assay filed under Homo sapiens it was -4.98%; in assay [7] it was -5.61%; in assay [8] it was 2.63%; in [9] it was 2.56%; in assay [10] it was -5.66%.
With `O=C1CC2(CCCNC2)C(=O)N1Cc1ccccc1` (configuration not stated), the Percent Effect was -1.32% in [1]; -16.9% in assay [2]; 1.23% in assay [3]; -1.16% in assay [4]; -6.57% in the assay on Trypanosoma cruzi; 0.457% in assay [5]. In addition, the Percent Effect was 16.4% in [6]; 15% in the assay filed under Homo sapiens; 2.48% in [7]; 2.9% in [8]; 0% in [9]; -9.23% in assay [10].
As to `CCc1noc(C(C)N2CCNCC2)n1` (configuration not stated), the Percent Effect is -5.07% in [1]; 5.33% in assay [2]; -11.9% in [3]; 0.232% in assay [4]; -0.602% in the assay with Trypanosoma cruzi; -2.22% in [5]. For the same compound, the Percent Effect in assay [6] was 13.3%; in the assay listed under Homo sapiens, -0.55%; in assay [7], 6.76%; in [8], 2.63%; in assay [9] it was 2.56%; in assay [10] it was -9.82%.
